Reference: the supplement of paper PMC6331611
± gives the standard deviation of the averaged measurements. Over roughly 1,600 compounds, “normalized growth (OD600, IQM-normalized) in LPM” has its median near 1; the lowest 2% begin near 0.014. What follows is part of a selection rich in the lowest values, with near analogues and random picks from the rest.

test system: Salmonella enterica serovar Typhimurium SL1344; experiment: normalized growth (OD600, IQM-normalized) in LPM (fraction of plate interquartile mean); higher = more bacterial growth (less inhibition); conditions: LPM pH 5.8; 10 µM; 16 h

`CC1CCc2cc(F)cc3c(=O)c(C(=O)O)cn1c23` (configuration not stated) and `CC1COc2c(N3CCN(C)CC3)c(F)cc3c(=O)c(C(=O)O)cn1c23` (configuration not stated) are within error of each other in normalized growth: 0.0174 ± 0.0072 for the first, 0.0109 ± 0.00084 for the second.

First: CC=CC1=C(C(=O)O)N2C(=O)[C@@H](NC(=O)[C@H](N)c3ccc(O)cc3)[C@H]2SC1
Second: COc1cccc(OC)c1C(=O)N[C@@H]1C(=O)N2[C@@H]1SC(C)(C)[C@@H]2C(=O)O
The normalized growth of the first is lower: 1.04 ± 0.032 for the first, 1.12 ± 0.019 for the second.

Compared with `CCCCC(=O)N(Cc1ccc(-c2ccccc2-c2nnn[nH]2)cc1)[C@H](C(=O)O)C(C)C`, `CCCc1nc(C(C)(C)O)c(C(=O)OCc2oc(=O)oc2C)n1Cc1ccc(-c2ccccc2-c2nnn[nH]2)cc1` is higher in normalized growth: 0.845 ± 0.034 for the first, 1.005 ± 0.0069 for the second.

First: CCC(=O)c1c(O)cc(O)cc1O
Second: CN(C)[C@@H]1C(O)=C(C(N)=O)C(=O)[C@@]2(O)C(O)=C3C(=O)c4c(O)cccc4[C@@](C)(O)[C@H]3[C@H](O)[C@@H]12
The normalized growth of the first is higher: 1.09 ± 0.016 for the first, 0.0138 ± 0.00025 for the second.

Going from `Cc1c(Nc2ncccc2C(=O)O)cccc1C(F)(F)F` to `CN(C)CCN(Cc1ccccc1)c1ccccn1`, the normalized growth falls from 1.04 ± 0.041 to 0.906 ± 0.035.

First: Cl.N=C(N)NCCC[C@H](N)C(=O)O
Second: CC(O)(CC(=O)O)CC(=O)O
The normalized growth of the first is higher: 1 ± 0.042 for the first, 0.921 ± 0.018 for the second.

Going from `C=C(NC(=O)C(=C)NC(=O)c1csc(C2=N[C@@H]3c4csc(n4)[C@H]4NC(=O)c5csc(n5)[C@H]([C@](C)(O)[C@@H](C)O)NC(=O)[C@H]5CSC(=N5)/C(=C/C)NC(=O)[C@H]([C@@H](C)O)NC(=O)c5csc(n5)[C@]3(CC2)NC(=O)[C@H](C)NC(=O)C(=C)NC(=O)[C@H](C)NC(=O)[C@H]([C@@H](C)CC)N[C@@H]2C=Cc3c([C@H](C)O)cc(nc3[C@H]2O)C(=O)O[C@@H]4C)n1)C(N)=O` to `C=C1c2c(Cl)ccc(O)c2C(=O)C2=C(O)[C@]3(O)C(=O)C(C(N)=O)=C(O)[C@@H](N(C)C)[C@@H]3[C@@H](O)[C@H]12.O=C(O)c1cc(S(=O)(=O)O)ccc1O`, the normalized growth falls from 1 ± 0.09 to 0.0199 ± 0.00036.

`C=C(C)[C@H]1CC=C(C)CC1` and `CC(=O)OCC(=O)[C@@]1(O)CC[C@H]2[C@@H]3CCC4=CC(=O)CC[C@]4(C)[C@@]3(F)[C@@H](O)C[C@@]21C` are within error of each other in normalized growth: 0.978 ± 0.024 for the first, 1.09 ± 0.11 for the second.

First: Cc1cc2nc3c(=O)[nH]c(=O)nc-3n(CC(O)C(O)C(O)COP(=O)(O)O)c2cc1C (configuration not stated)
Second: C[C@H]1c2cccc(O)c2C(=O)C2=C(O)[C@]3(O)C(=O)C(C(N)=O)=C(O)[C@@H](N(C)C)[C@@H]3[C@@H](O)[C@@H]21
The normalized growth of the first is higher: 0.822 ± 0.056 for the first, 0.0125 ± 0.00056 for the second.

`O=S(=O)(O)CCSSCCS(=O)(=O)O` and `CC1(C)[C@H]2CC[C@]1(CS(=O)(=O)O)C(=O)C2=Cc1ccc(C=C2C(=O)[C@@]3(CS(=O)(=O)O)CC[C@@H]2C3(C)C)cc1` are within error of each other in normalized growth: 1.02 ± 0.069 for the first, 0.989 ± 0.073 for the second.

First: CC(C)[C@H](NC(=O)[C@H](CC(=O)O)NC(=O)[C@H](CCCCN)NC(=O)[C@@H](N)CCCN=C(N)N)C(=O)N[C@@H](Cc1ccc(O)cc1)C(=O)O
Second: C/C(=C\C(=O)OCCCCCCCCC(=O)O)C[C@@H]1OC[C@H](C[C@@H]2O[C@H]2[C@@H](C)[C@H](C)O)[C@@H](O)[C@H]1O
The normalized growth of the first is higher: 0.991 ± 0.011 for the first, 0.00952 ± 0.00017 for the second.

First: O=C1c2c(O)cccc2C([C@@H]2O[C@H](CO)[C@@H](O)[C@H](O)[C@H]2O)c2cc(CO)cc(O)c21 (some centres not stated)
Second: C=C1c2cccc(O)c2C(=O)C2=C(O)[C@]3(O)C(=O)C(C(N)=O)=C(O)[C@@H](N(C)C)[C@@H]3[C@@H](O)[C@H]12
The normalized growth of the first is higher: 1 ± 0.043 for the first, 0.0154 ± 0.00028 for the second.

Compared with `C[N+]1(C)[C@@H]2CC[C@H]1C[C@@H](OC(=O)C(O)c1ccccc1)C2` (some centres not stated), `CN1CCCN=C1COC(=O)C(O)(c1ccccc1)C1CCCCC1` (configuration not stated) is higher in normalized growth: 0.976 ± 0.081 for the first, 1.23 ± 0.026 for the second.

Going from `Nc1ncnc(Nc2ccc(Cl)cc2)n1` to `COc1ccc(CN(CCN(C)C)c2ncccn2)cc1`, the normalized growth rises from 0.999 ± 0.071 to 1.11 ± 0.038.

Compared with `CCN(CC)CCOc1ccc(C(=C(Cl)c2ccccc2)c2ccccc2)cc1`, `CCCCC(CC)COC(=O)C(C#N)=C(c1ccccc1)c1ccccc1` (configuration not stated) is lower in normalized growth: 1.07 ± 0.023 for the first, 0.82 ± 0.0086 for the second.

Compared with `CN(C)[C@@H]1C(O)=C(C(=O)NCN2CCCC2)C(=O)[C@@]2(O)C(O)=C3C(=O)c4c(O)cccc4[C@@](C)(O)[C@H]3C[C@@H]12`, `CN(C)[C@@H]1C(O)=C(C(N)=O)C(=O)[C@@]2(O)C(O)=C3C(=O)c4c(O)cccc4[C@@](C)(O)[C@H]3C[C@@H]12` is lower in normalized growth: 0.854 ± 0.027 for the first, 0.0127 ± 0.00026 for the second.

First: CN(C)[C@@H]1C(O)=C(C(N)=O)C(=O)[C@@]2(O)C(O)=C3C(=O)c4c(O)ccc(Cl)c4[C@@](C)(O)[C@H]3C[C@@H]12
Second: CN(C)[C@@H]1C(O)=C(C(N)=O)C(=O)[C@@]2(O)C(O)=C3C(=O)c4c(O)ccc(Cl)c4[C@@H](O)[C@H]3C[C@@H]12
The normalized growth of the first is higher: 0.0113 ± 0.00051 for the first, 0.00865 ± 0.00039 for the second.

First: CN(C)c1cc(NC(=O)CNC(C)(C)C)c(O)c2c1C[C@H]1C[C@H]3[C@H](N(C)C)C(O)=C(C(N)=O)C(=O)[C@@]3(O)C(O)=C1C2=O
Second: CN(C)c1ccc(O)c2c1C[C@H]1C[C@H]3[C@H](N(C)C)C(O)=C(C(N)=O)C(=O)[C@@]3(O)C(O)=C1C2=O
The normalized growth of the first is higher: 0.962 ± 0.053 for the first, 0.0111 ± 0.00049 for the second.

First: CC(=O)[C@H]1CC[C@H]2[C@@H]3CC=C4C[C@@H](OC(=O)CCC(=O)O)CC[C@]4(C)[C@H]3CC[C@]12C
Second: N=C(N)NCC1COC2(CCCCC2)O1 (configuration not stated)
The normalized growth of the first is higher: 1.02 ± 0.027 for the first, 0.863 ± 0.015 for the second.

First: CCN(CC)CCc1nc(-c2ccccc2)no1
Second: CCN(CC)C(=O)c1cccnc1
The normalized growth of the first is lower: 0.956 ± 0.062 for the first, 1.14 ± 0.095 for the second.

Going from `CCc1cn([C@H]2C[C@H](O)[C@@H](CO)O2)c(=O)[nH]c1=O` to `O=c1[nH]c(=O)n([C@H]2C[C@H](O)[C@@H](CO)O2)cc1I`, the normalized growth rises from 0.664 ± 0.046 to 1.05 ± 0.026.

Going from `O=c1[nH]c(=O)n([C@H]2C[C@H](O)[C@@H](CO)O2)cc1F` to `COc1ccc(-c2cc(C(F)F)nn2-c2ccc(S(N)(=O)=O)cc2)cc1F`, the normalized growth rises from 0.0114 ± 0.00023 to 1.01 ± 0.035.

Going from `O=C1C(CC[S+]([O-])c2ccccc2)C(=O)N(c2ccccc2)N1c1ccccc1` (configuration not stated) to `CN1CCCC(n2nc(Cc3ccc(Cl)cc3)c3ccccc3c2=O)CC1` (configuration not stated), the normalized growth falls from 1.097 ± 0.0059 to 1.04 ± 0.039.

For `OC[C@@H](O)[C@@H](O)CO`, the normalized growth was 0.975 ± 0.05.
